From PubChem BioAssay (NCI)
About 83,000 compounds went through this panel and 20% of them were active in at least one assay; those are over-represented in the sample as a whole.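 Method: cells in 96-well plates; compound added at one concentration; 48 h incubation; percent growth measured; values under 10 scored active.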 Active and inactive are the calls of the source.

Tested on: NCI-H522 lung
Test: NCI-60 one-dose screen, 48 h (100 = growth as untreated, 0 = no growth, -100 = all killed)
Details: 10 µM unless noted
Protocol: Growth inhibition of the NCI-H522 human Non-Small Cell Lung tumor cell line is measured as a screen for anti-cancer activity. Cells are grown in 96 well plates and exposed to the test compound for 48 hours. Compounds are tested at a single concentration, which is 10^-5 M for most compounds. The reported endpoint is percent growth (GI% or GIPRCNT), where numbers from 0 - 100% represent growth inhibition, and numbers from -100% - 0 represent cell death. For example, a value of 40 represents 60% growth inhibition. A value of 0 means no net growth occurred over the course of the experiment. A value of -40 indicates 40% of cells at the beginning of the experiment died by the end of the experiment. A value of -100 means all cells are dead at the end of the experiment.
NCI-60 Human Tumor Cell Lines Screen was performed using the standard one-dose NCI protocol, which is described in more detail at https://dtp.cancer.gov/discovery_development/nci-60/default.htm.
Compounds with GIPRCNT values below 10 were considered active. Activity score was based on GIPRCNT using the following formula: […]
Score is 0 for GIPRCNT values of 100 or above, 50 for GIPRCNT values of 0, and 100 for GIPRCNT values of -100.

| Structure (SMILES) | growth |
| --- | --- |
| CC[n+]1ccc(Nc2ccc(NC(=O)c3ccc(Nc4cc[n+](CC)c5ccc([N+](=O)[O-])cc45)cc3)cc2)cc1 | 65.7% (inactive) |
| O=[N+]([O-])/C(=C/c1ccccc1)c1ccccc1 | 83% (inactive) |
| S=C=Nc1ccc(N2CCOCC2)cc1 | 74.4% (inactive) |
| O=C1C=CC(=O)N1c1cccc2c1CCCC2 | 11.6% (inactive) |
| N#CC(I)CS(=O)(=O)c1ccccc1 (stereo not given) | -80.6% (active) |
| O=[N+]([O-])c1ccc(Oc2ccccc2Cl)c([N+](=O)[O-])c1 | 73.8% (inactive) |
| O=C1/C(=C\c2ccc([N+](=O)[O-])cc2)CS(=O)(=O)C/C1=C/c1ccc([N+](=O)[O-])cc1 | -79.9% (active) |
| O=C1C=CC(=O)c2c(O)c(CO)c(CO)c(O)c21 | 56.6% (inactive) |
| O=[N+]([O-])c1ccc([I+]c2ccccc2)cc1 | -87.8% (active) |
| O=C(c1ccccc1)C(O)C(Br)(CBr)c1ccccc1 (stereo not given) | -30.8% (active) |
| CCC1C[N+]2=C(c3cc(OC)c(OC)cc3CC2)c2c1cc1n2CCc2cc(OC)c(OC)cc2-1 (stereo not given) | 17% (inactive) |
| O=C(C[P+](c1ccccc1)(c1ccccc1)c1ccccc1)c1ccccc1 | 61.4% (inactive) |
| N=C1C=C(N)C(=O)c2ccccc21 | -67% (active) |
| Cc1cc2nc(CC(=O)c3ccncc3)c(=O)[nH]c2cc1C | 87.6% (inactive) |
| COc1cc(/C=C2\SC(=S)N(/C=C/c3nc4ccccc4[nH]c3=O)C2=O)cc(OC)c1OC | 60.3% (inactive) |
| Cc1ccc2cccc(OC(=O)Nc3cccc(C(F)(F)F)c3)c2n1 | 37.2% (inactive) |
| C(=N\Nc1ccc2ccccc2n1)/c1ccccn1 | 20.2% (inactive) |
| CCCCCC/C=C1\CCC(CN2CCCC2)C1=O (stereo not given) | 93.5% (inactive) |
| Clc1ccccc1C(c1ccccc1)(c1ccccc1)n1ccnc1 | 28.1% (inactive) |
| CC1=CC(=O)C=CC1(C)C(Cl)(Cl)Cl (stereo not given) | 82.2% (inactive) |

| Structure (SMILES) | growth |
| --- | --- |
| Oc1ccccc1N=Cc1ccccc1 | 81.1% (inactive) |
| O=C(Nc1ccc(Cl)c(Cl)c1)OCc1ccco1 | 5.5% (active) |
| CCCCCCCCCCCCSC(=N)N | 88.5% (inactive) |
| CC(C)Nc1ccc(Nc2ccc(NC(C)C)cc2)cc1 | 35.2% (inactive) |
| NC(=S)N/N=C/c1ncccc1O | 26% (inactive) |
| Cc1ccc(NC2=CC(=O)C(=O)c3ccccc32)cc1 | 18.8% (inactive) |
| OC(CSc1ccccc1)CN1CCN(c2ccc(Cl)cc2)CC1 (stereo not given) | 90.3% (inactive) |
| CCN1/C(=C/C(C)=C/c2sc3ccc4ccccc4c3[n+]2CC)Sc2ccc3ccccc3c21 | -77.3% (active) |
| CCOC(=O)C1=C(C(=O)c2ccccc2)C(c2cccc([N+](=O)[O-])c2)C(C(=O)c2ccccc2)=C(C(=O)OCC)N1 | 83.5% (inactive) |
| O=[N+]([O-])c1ccc(N2CCN(Cc3ccccc3)CC2)c2c1no[n+]2[O-] | -74.1% (active) |
| CC12CCC(O)CC1=CCC1C2CCC2(C)C3=NN=CC3CC12 (stereo not given) | 105% (inactive) |
| Nc1cc(-c2ccccc2)ccc1O | 96.3% (inactive) |
| c1ccc2sc(SSN3CC4CCC(CC4)C3)nc2c1 | 28.9% (inactive) |
| Oc1c(Cl)cc(Cl)cc1C=NCC1CCC(CN=Cc2cc(Cl)cc(Cl)c2O)CC1 (stereo not given) | 91.6% (inactive) |
| NNc1ccc(Cl)cc1Cl | 53.6% (inactive) |
| COC(=O)c1nc(=S)[nH]c(C(=O)OC)c1C(=O)c1ccc(Cl)c(Cl)c1 | 101% (inactive) |
| CCOc1ccc(C(C[N+](=O)[O-])Sc2ccccc2N)cc1 (stereo not given) | 85.3% (inactive) |
| C1=C(c2ccccc2)c2ccccc2C1 | 96% (inactive) |
| CN1CSC(=S)N(Cc2ccccc2)C1 | -25.6% (active) |
| O=[n+]1c2ccccc2n([O-])c2cc(Cl)ccc21 | 72% (inactive) |
